Unmarked numbers belong to inactive results. Some of the results follow. The source made the active and inactive calls.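 The calls were made as follows, unless noted: active = mean inhibition above about 50% in the one-dose retest (limit read from the data); inactive = the rest.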
Legend:
[1] = lowers stimulated NF-kB luciferase signal in Jurkat – cell-based, luminescence, single concentration, T-cell NF-kB inhibitor project, confirmation (AID 435020;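 active = inhibition reaching about 45% at 4 µM in either replicate, limit read from the data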;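 also: plate controls were PMA/ionomycin stimulated DMSO wells for no effect and unstimulated DMSO wells for full effect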); conditions: PMA/ionomycin-induced, 16 h, at 4 µM, active compounds read high
[2] = biological target: Sentrin-specific protease 8 (Homo sapiens) (UniProt Q96LD8); test: human SENP8 peptidase blockers, hit retest – biochemical, luminescence, single concentration, confirmation (AID 488912;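 active = mean inhibition across replicates above about 50%, limit read from the data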); conditions: Recombinant SENP8, Z-RLRGG-aminoluciferin luminescence, 60 min; at 12.5 µM; active compounds read high
Chain of Sentrin-specific protease 8 (Homo sapiens) (Q96LD8 whole entry, looked up, the tested form may be a part): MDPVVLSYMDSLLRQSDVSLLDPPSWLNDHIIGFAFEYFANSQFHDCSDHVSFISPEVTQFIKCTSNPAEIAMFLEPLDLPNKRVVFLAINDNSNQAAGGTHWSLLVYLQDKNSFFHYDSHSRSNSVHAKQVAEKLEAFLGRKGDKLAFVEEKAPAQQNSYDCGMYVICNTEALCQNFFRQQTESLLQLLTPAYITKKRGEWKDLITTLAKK

[3] = biological target: Sentrin-specific protease 6 (Homo sapiens) (UniProt Q9GZR1); test: inhibition of human SENP6 catalytic domain – biochemical, luminescence, single concentration, confirmation (AID 488915); conditions: recombinant SENP6, Z-RLRGG-aminoluciferin luminescence; at 12.5 µM; active compounds read high
Chain of Sentrin-specific protease 6 (Homo sapiens) (Q9GZR1 628-1112 limits assumed): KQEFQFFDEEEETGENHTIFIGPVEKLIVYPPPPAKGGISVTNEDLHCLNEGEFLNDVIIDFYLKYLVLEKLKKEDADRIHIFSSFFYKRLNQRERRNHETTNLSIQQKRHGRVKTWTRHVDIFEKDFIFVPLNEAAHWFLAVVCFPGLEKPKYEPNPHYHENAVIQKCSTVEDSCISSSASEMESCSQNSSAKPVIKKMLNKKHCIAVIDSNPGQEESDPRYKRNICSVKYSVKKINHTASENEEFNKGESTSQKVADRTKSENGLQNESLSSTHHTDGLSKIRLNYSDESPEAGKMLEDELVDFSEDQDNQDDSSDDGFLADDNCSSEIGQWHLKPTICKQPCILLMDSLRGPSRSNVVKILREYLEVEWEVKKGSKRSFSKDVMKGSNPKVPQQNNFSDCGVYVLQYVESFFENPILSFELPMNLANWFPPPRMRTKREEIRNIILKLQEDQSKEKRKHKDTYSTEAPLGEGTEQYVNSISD

[4] = biological target: Sentrin-specific protease 7 (Homo sapiens) (UniProt Q9BQF6); test: human SENP7 peptidase blockers, hit retest – biochemical, luminescence, single concentration, confirmation (AID 488917); conditions: recombinant SENP7, Z-RLRGG-aminoluciferin luminescence, 40 min; at 12.5 µM; active compounds read high
Chain of Sentrin-specific protease 7 (Homo sapiens) (Q9BQF6 706-1050 limits assumed): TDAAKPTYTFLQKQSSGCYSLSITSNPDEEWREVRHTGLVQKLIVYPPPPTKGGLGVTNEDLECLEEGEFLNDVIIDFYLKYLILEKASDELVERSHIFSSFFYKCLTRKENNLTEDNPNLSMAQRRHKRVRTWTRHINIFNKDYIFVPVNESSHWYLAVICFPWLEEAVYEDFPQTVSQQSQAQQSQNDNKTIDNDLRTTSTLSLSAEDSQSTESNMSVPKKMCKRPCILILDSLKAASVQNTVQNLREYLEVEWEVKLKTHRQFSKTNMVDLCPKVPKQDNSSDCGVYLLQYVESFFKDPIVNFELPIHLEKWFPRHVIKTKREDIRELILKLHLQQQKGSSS

[5] = biological target: Caspase-3 (Homo sapiens) (UniProt P42574); test: human caspase-3 activity blockade, out-of-family – biochemical, single concentration, selectivity assay for SENP inhibitor project, confirmation (AID 488918;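 active = mean inhibition above about 50%, limit read from the data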;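 also: plate controls were enzyme with DMSO for no effect and wells without caspase-3 for full effect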); conditions: purified caspase-3, Z-DEVD-aminoluciferin luminescence, 60 min; at 12.5 µM; active compounds read high
Chain of Caspase-3 (Homo sapiens) (P42574 28-227 limits assumed): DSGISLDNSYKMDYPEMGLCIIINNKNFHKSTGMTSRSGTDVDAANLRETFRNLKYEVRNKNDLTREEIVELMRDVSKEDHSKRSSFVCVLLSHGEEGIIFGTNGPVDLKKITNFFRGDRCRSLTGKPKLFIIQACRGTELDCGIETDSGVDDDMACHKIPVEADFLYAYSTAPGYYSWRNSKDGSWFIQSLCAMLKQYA

[6] = Ultra-Glo luciferase signal interference – biochemical, single concentration, SENP8 reaction pre-completed, artefact control for SENP inhibitor project, confirmation (AID 488919;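 active = mean inhibition above about 50% when retested at one dose, limit read from the data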;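 also: plate controls were DMSO wells with completed reaction for no effect and substrate without enzyme for full effect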); conditions: Pre-incubated SENP8/Z-RLRGG-aminoluciferin, luciferase luminescence interference; at 12.5 µM; active compounds read high
[7] = PERK-eIF2a-CHOP pathway stimulators, retested – cell-based, CHO-CHOP luciferase reporter, single concentration, confirmation (AID 463112; in the data active = activation above about 33%;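 also: 0% = DMSO wells and 100% = tunicamycin 10 µg/mL wells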); conditions: CHO-CHOP cells, CHOP-luciferase reporter luminescence; at 10 µM; active compounds read high; percent of tunicamycin response, DMSO as zero
[8] = Brca1-Bard1 BiLC signal decrease – luminescence, single concentration, counter-screen for Mdm2/MdmX interaction inhibitor project, confirmation (AID 504668; call rule not given here); conditions: Brca1/Bard1 bimolecular luciferase complementation counterscreen, at 8 µM, active compounds read high
[9] = biological target: Protein Mdm4 (Homo sapiens) + E3 ubiquitin-protein ligase Mdm2 (Homo sapiens) (UniProt O15151+Q00987); test: human Mdm2/MdmX binding disruption – cell-based, luminescence, single concentration, set 2, confirmation (AID 504601;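 active = mean inhibition of the luminescence signal across two replicates at or above 26 percent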); conditions: SaOS-2 split-luciferase Mdm2/MdmX complementation, at 8 µM, active compounds read high
Chain of Protein Mdm4 (Homo sapiens) + E3 ubiquitin-protein ligase Mdm2 (Homo sapiens) (O15151 whole entry, looked up): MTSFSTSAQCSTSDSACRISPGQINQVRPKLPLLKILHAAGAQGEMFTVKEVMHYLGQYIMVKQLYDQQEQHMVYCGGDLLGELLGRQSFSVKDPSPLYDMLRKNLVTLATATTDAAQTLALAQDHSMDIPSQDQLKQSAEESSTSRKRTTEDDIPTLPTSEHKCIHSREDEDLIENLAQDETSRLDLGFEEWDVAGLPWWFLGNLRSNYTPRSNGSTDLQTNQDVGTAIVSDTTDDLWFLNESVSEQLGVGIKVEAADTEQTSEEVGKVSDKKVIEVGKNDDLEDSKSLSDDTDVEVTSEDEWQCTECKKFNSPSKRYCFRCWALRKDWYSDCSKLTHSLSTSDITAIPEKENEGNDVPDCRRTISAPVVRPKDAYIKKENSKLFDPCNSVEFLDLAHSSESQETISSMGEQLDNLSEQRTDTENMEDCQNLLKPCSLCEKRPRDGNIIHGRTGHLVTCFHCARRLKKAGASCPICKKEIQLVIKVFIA
Chain of Protein Mdm4 (Homo sapiens) + E3 ubiquitin-protein ligase Mdm2 (Homo sapiens) (Q00987 whole entry, looked up): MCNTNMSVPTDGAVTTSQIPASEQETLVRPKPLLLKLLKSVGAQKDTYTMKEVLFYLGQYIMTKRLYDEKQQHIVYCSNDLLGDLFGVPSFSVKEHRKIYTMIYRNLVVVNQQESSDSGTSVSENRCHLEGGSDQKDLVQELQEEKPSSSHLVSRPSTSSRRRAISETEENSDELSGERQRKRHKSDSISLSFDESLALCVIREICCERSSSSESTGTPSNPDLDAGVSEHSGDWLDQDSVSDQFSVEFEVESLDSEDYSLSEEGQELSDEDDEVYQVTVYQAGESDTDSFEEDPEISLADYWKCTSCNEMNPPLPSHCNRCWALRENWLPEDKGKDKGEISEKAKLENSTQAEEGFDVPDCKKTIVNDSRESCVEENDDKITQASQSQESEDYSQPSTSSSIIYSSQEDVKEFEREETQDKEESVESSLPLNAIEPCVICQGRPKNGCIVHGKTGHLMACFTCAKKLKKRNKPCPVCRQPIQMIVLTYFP

[10] = inhibition of PEG-3 promoter luciferase signal – cell-based, HeLa, luciferase reporter, single concentration, confirmation (AID 602417;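 active = at 20 µM dose, 40% or more inhibition averaged across four replicates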); conditions: HeLa PEG-Prom luciferase reporter, luminescence, overnight; at 20 µM; active compounds read high

Which inhibition [1] does the source give for `O=C(Nc1ccc(-c2nnc(-c3ccccc3)o2)cc1)C1CCCO1` (centres undefined) here?
Its inhibition is -47.8%.

What about the inhibition [2] of the same compound?
Its inhibition is 28.8%.

What about the inhibition [3] of the same compound?
Its inhibition is 21.4%.

And the inhibition [4]?
The inhibition was 38.3%.

And the inhibition [5]?
The inhibition was 38.8%.

What about the inhibition [6] of the same compound?
Its inhibition is 8.6%.

Which results are given for `COc1ccc(Nc2cc(C)nc(-n3nc(C)cc3C)n2)cc1`?
inhibition [1]: 64.7% (active); activation [7]: 2.6%

For `COc1ccc(CNS(=O)(=O)c2cc(-c3cc(C)no3)ccc2C(C)C)cc1`, which inhibition [1] is on record?
Its inhibition is 41.9%.

Which inhibition [1] does the source give for `CC(C)CC(=O)N/C(N)=N/c1nc2ccccc2s1` here?
The inhibition was -131%.

Which results are given for `Oc1ccc(/C=N/Nc2ccc(C(F)(F)F)cn2)cc1O`?
inhibition [1]: -7.8%; activation [7]: 68.9% (active)

Which inhibition [1] does the source give for `C[C@@H]1C[C@@H]2O[C@H]2/C=C\C=C\C(=O)Cc2c(Cl)c(O)cc(O)c2C(=O)O1` here?
The inhibition was 96.4% (active).

What about the activation [7] of the same compound?
The activation was 134% (active).

What about the inhibition [8] of the same compound?
The inhibition was 33.8% (active).

For `O=C(Nc1ccc2c(c1)CCC2)c1ccc(Br)s1`, which inhibition [1] is on record?
The inhibition was -177%.

And the inhibition [2]?
The inhibition was 44.7%.

And the inhibition [3]?
Its inhibition is 70.8% (active).

And the inhibition [4]?
Its inhibition is 73.3% (active).

What about the inhibition [5] of the same compound?
The inhibition was 47%.

And the inhibition [6]?
The inhibition was 24.2%.

With `O=[N+]([O-])c1ccccc1S(=O)(=O)Nc1cccc2cccnc12` as the compound, how does the inhibition [1] read?
The inhibition was 33.1%.

And the activation [7]?
The activation was 656% (active).

What about the inhibition [9] of the same compound?
The inhibition was 102% (active).

What does the source list for `Clc1ccc2nc(CSc3ccccc3)cn2c1`?
inhibition [1]: -58.5%; inhibition [2]: 53.7% (active); inhibition [3]: 55.6% (active); inhibition [4]: 86.6% (active); inhibition [5]: 68.9% (active); inhibition [6]: 70.8% (active)

With `CCc1ccc2oc(-c3ccc(N)cc3)nc2c1` as the compound, how does the inhibition [1] read?
Its inhibition is -126%.

And the inhibition [2]?
The inhibition was 94.5% (active).

What about the inhibition [3] of the same compound?
The inhibition was 94.8% (active).

And the inhibition [4]?
Its inhibition is 100% (active).

And the inhibition [5]?
The inhibition was 84.1% (active).

And the inhibition [6]?
Its inhibition is 94.5% (active).

Which inhibition [1] does the source give for `O=C(NCC#CCSc1nnc(-c2cccc3ccccc23)o1)c1cccs1` here?
Its inhibition is 62.8% (active).

With `O=C(Nc1ccc(CSc2ccccc2)cc1)c1ccc(CN2CCOCC2)cc1` as the compound, how does the inhibition [1] read?
The inhibition was 62.3% (active).

For `Cc1ccc2cc3cc(C(=O)N4CCCCCC4)oc3nc2c1`, which inhibition [1] is on record?
The inhibition was -90.9%.

And the inhibition [2]?
The inhibition was 41.9%.

What about the inhibition [3] of the same compound?
Its inhibition is 47.9%.

And the inhibition [4]?
Its inhibition is 79.7% (active).

What about the inhibition [5] of the same compound?
Its inhibition is 62.2% (active).

And the inhibition [6]?
Its inhibition is 47.7%.

With `CC[C@]1(O)CC2CN(CCc3c([nH]c4ccccc34)[C@@](C(=O)OC)(c3cc4c(cc3OC)N(C=O)[C@H]3[C@@](O)(C(=O)OC)[C@H](OC(C)=O)[C@]5(CC)C=CCN6CC[C@]43[C@@H]65)C2)C1` (some centres undefined) as the compound, how does the inhibition [1] read?
The inhibition was 62.8% (active).

For `O=[N+]([O-])c1ccc2oc(-c3cccc(O)c3)nc2c1`, which inhibition [1] is on record?
Its inhibition is -113%.

And the inhibition [2]?
The inhibition was 90.4% (active).

And the inhibition [3]?
Its inhibition is 90.4% (active).

What about the inhibition [4] of the same compound?
The inhibition was 99% (active).

What about the inhibition [5] of the same compound?
Its inhibition is 85.8% (active).

And the inhibition [6]?
The inhibition was 84.4% (active).

With `Cc1ccc(OCc2nc3ccccc3n2C)cc1` as the compound, how does the inhibition [1] read?
Its inhibition is -91.5%.

And the inhibition [2]?
Its inhibition is 8.9%.

What about the inhibition [3] of the same compound?
Its inhibition is 54.5% (active).

What about the inhibition [4] of the same compound?
Its inhibition is 79% (active).

And the inhibition [5]?
Its inhibition is 68% (active).

And the inhibition [6]?
The inhibition was 18.5%.

With `CCC(=O)Nc1ccc2nn(-c3ccc(F)cc3)nc2c1` as the compound, how does the inhibition [1] read?
Its inhibition is -119%.

And the inhibition [2]?
Its inhibition is 18.1%.

What about the inhibition [3] of the same compound?
The inhibition was 38.2%.

What about the inhibition [4] of the same compound?
The inhibition was 46.4%.

And the inhibition [5]?
Its inhibition is 32.5%.

And the inhibition [6]?
The inhibition was 3.4%.

Which inhibition [1] does the source give for `COc1cc(NS(=O)(=O)c2ccc3ccccc3c2)c2ncccc2c1` here?
The inhibition was 2.5%.

What about the activation [7] of the same compound?
Its activation is 689% (active).

And the inhibition [10]?
The inhibition was 43% (active).

What does the source list for `N#Cc1ccc(C2N=C(c3ccccc3)NO2)cc1` (centres undefined)?
inhibition [1]: -93.9%; inhibition [2]: 24.2%; inhibition [3]: 9.2%; inhibition [4]: 22.5%; inhibition [5]: 13.1%; inhibition [6]: 2.1%

For `CC(=O)Nc1cccc(-c2csc(Nc3cccc(C)n3)n2)c1`, which inhibition [1] is on record?
The inhibition was -67.1%.

And the inhibition [2]?
The inhibition was 6.1%.

What about the inhibition [3] of the same compound?
Its inhibition is 93.9% (active).

What about the inhibition [4] of the same compound?
Its inhibition is 102% (active).

What about the inhibition [5] of the same compound?
The inhibition was 75.7% (active).

What about the inhibition [6] of the same compound?
The inhibition was 94.2% (active).

For `Cc1ccc(O)c(NC(=O)c2cc(-c3ccco3)on2)c1`, which inhibition [1] is on record?
The inhibition was 52.2% (active).

And the inhibition [2]?
Its inhibition is 30.6%.

And the inhibition [3]?
The inhibition was 36.5%.

And the inhibition [4]?
The inhibition was 81.1% (active).

And the inhibition [5]?
Its inhibition is 44.4%.

And the inhibition [6]?
The inhibition was 14.4%.

From PubChem BioAssay
